In PMC7862700, “An all-to-all approach to the identification of sequence-specific readers for epigenetic DNA modifications on cytosine” one finds binding signal data, which are given here for seven sequences.

Assay in all cases: DAPPL (digital affinity profiling via proximity ligation, sequencing); 10 mM Tris-HCl pH 7.5, 50 mM NaCl, 1 mM DTT, 4% glycerol, room temperature, 30 min; GST-TFs on glutathione beads, 16-mer random dsDNA library, 0.1% formaldehyde crosslink after washing; high values mean tight binding
For one assay, the target named is T1, FEV (Homo sapiens, UniProt Q99581 1-238).
T1 sequence: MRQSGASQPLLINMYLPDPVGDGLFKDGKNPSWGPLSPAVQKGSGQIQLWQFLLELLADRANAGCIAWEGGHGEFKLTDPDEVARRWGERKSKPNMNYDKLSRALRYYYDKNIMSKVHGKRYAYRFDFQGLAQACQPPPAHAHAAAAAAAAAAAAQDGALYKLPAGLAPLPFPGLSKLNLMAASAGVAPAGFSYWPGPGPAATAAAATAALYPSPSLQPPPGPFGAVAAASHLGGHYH
The conditions noted are these: protein: recombinant; tags: N-terminal GST; dsDNA, one strand shown. Summed up: (§1)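 Binding signal is each hexamer's read frequency for a factor divided by its frequency in the tag-only sample. The factors were GST-fused human transcription factors from yeast, captured on glutathione beads, DNA-barcoded and pooled with that sample. Pools were incubated with 200 nmole of a random double-stranded 16-mer DNA library in Tris/NaCl/DTT/glycerol buffer at room temperature for 30 min, then washed, crosslinked with 0.1% formaldehyde, proximity-ligated with BsaI/T4 ligase (1 h, 37 °C), PCR-amplified and sequenced on an Illumina NextSeq500.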

For a further assay, the target named is ETV5 (Homo sapiens, UniProt P41161 1-510). The note with it: protein: recombinant; tags: N-terminal GST; dsDNA, one strand shown. Summed up:
as §1

In the next assay the target is HSF1 (Homo sapiens, UniProt Q00613 1-529). The note with it: protein: recombinant; tags: N-terminal GST; chain copies: 3; dsDNA, one strand shown. Summed up:
as §1

The next assay addresses T2, SPIC (Homo sapiens, UniProt Q8N5J4 1-248).
T2 sequence: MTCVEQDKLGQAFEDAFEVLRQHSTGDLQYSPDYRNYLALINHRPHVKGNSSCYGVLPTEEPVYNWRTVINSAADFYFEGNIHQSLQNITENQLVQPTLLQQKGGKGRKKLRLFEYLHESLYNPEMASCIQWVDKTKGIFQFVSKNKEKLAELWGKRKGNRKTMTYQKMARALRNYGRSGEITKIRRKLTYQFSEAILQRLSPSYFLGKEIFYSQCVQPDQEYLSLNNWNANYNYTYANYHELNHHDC
The conditions noted are these: protein: recombinant; tags: N-terminal GST; dsDNA, one strand shown. Summed up:
as §1

In a further assay the target is ELF4 (Homo sapiens, UniProt Q99607 1-663). The conditions noted are these: protein: recombinant; tags: N-terminal GST; dsDNA, one strand shown. Summed up: as §1
Another assay has as its target T3, ELK4 (Homo sapiens, UniProt P28324-2 1-405).
T3 sequence: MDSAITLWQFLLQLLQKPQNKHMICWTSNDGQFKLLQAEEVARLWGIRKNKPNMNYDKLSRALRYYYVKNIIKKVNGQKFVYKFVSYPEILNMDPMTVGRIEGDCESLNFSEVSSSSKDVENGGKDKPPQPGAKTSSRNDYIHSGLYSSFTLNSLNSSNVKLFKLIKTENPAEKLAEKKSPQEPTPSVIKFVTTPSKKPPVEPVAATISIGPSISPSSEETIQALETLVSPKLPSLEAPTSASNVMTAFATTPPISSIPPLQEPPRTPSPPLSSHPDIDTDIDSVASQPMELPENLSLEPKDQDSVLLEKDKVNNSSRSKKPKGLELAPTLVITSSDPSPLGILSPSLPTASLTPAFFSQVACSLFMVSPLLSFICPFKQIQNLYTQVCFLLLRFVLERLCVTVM
The conditions noted are these: protein: recombinant; tags: N-terminal GST; dsDNA, one strand shown. Summed up:
as §1

The target of a further assay is T4, ETV2 (Homo sapiens, UniProt O00321 1-342).
T4 sequence: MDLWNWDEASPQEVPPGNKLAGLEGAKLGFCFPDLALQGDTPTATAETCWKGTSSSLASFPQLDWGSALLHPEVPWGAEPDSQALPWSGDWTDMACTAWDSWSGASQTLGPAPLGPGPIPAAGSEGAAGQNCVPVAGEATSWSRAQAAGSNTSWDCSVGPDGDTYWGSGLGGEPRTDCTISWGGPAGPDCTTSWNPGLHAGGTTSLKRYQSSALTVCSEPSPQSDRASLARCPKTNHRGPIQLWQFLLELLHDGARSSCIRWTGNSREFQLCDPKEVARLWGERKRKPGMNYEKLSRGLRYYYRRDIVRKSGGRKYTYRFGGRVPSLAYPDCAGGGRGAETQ
The conditions noted are these: protein: recombinant; tags: N-terminal GST; dsDNA, one strand shown. Put shortly:
as §1

The target in the next assay is CRX (Homo sapiens, UniProt O43186 1-299). The conditions noted are these: protein: recombinant; tags: N-terminal GST; dsDNA, one strand shown. Summed up: as §1
The next assay concerns the target ETV1 (Homo sapiens, UniProt P50549 1-477). The conditions noted are these: protein: recombinant; tags: N-terminal GST; dsDNA, one strand shown. Summed up: as §1

Chain of ELF4 (Q99607 whole entry): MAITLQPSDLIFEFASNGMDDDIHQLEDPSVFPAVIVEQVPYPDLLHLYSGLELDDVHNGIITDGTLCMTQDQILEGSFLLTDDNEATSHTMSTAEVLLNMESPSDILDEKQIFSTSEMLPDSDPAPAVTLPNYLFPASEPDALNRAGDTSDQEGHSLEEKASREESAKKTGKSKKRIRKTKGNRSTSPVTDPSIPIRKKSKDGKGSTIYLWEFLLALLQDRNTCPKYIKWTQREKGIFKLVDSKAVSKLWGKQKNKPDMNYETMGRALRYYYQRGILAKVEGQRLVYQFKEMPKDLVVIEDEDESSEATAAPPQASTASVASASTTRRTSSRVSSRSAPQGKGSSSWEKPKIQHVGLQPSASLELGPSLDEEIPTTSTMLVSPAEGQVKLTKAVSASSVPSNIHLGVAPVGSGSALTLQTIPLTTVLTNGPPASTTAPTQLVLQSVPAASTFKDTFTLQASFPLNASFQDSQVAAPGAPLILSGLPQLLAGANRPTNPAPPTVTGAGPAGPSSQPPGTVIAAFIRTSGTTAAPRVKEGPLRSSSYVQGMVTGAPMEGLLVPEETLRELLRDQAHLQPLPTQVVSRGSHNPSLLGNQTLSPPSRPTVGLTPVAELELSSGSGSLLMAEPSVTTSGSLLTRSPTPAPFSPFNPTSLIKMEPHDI
Chain of CRX (O43186 whole entry): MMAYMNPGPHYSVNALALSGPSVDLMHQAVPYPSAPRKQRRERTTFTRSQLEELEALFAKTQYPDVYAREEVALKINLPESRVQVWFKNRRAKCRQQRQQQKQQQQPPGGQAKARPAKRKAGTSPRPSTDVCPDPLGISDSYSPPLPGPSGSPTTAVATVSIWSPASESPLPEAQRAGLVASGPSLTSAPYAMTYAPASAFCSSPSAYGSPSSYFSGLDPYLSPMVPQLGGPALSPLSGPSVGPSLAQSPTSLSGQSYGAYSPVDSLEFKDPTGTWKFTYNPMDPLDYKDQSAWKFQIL
Chain of ETV1 (P50549 whole entry): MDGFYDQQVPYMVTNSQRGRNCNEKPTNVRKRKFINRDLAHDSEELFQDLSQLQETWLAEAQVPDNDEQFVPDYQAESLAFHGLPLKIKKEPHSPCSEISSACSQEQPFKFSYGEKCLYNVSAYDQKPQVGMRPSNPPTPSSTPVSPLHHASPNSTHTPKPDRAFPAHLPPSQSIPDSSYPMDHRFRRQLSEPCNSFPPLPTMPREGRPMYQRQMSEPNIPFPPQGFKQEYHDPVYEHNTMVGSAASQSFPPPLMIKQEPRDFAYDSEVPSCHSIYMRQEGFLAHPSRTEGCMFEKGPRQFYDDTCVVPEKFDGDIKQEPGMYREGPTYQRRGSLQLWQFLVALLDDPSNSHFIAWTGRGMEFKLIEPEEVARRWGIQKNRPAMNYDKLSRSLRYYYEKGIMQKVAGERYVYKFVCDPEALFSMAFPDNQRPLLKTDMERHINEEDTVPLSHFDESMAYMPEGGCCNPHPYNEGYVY
Chain of ETV5 (P41161 whole entry): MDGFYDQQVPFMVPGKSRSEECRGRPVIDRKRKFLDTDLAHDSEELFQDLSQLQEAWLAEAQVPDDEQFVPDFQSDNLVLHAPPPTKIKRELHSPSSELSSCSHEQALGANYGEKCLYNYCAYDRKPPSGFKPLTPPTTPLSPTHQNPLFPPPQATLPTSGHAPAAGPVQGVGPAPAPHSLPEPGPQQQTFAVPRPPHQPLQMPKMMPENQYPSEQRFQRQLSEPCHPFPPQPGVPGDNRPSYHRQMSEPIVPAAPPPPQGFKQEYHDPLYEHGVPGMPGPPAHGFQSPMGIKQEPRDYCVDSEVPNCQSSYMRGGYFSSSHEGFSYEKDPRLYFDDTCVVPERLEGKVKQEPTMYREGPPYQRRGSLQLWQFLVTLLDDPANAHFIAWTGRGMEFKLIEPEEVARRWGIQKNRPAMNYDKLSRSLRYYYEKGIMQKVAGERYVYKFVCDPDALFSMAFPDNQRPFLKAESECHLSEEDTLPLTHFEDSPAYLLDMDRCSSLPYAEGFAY
Chain of HSF1 (Q00613 whole entry): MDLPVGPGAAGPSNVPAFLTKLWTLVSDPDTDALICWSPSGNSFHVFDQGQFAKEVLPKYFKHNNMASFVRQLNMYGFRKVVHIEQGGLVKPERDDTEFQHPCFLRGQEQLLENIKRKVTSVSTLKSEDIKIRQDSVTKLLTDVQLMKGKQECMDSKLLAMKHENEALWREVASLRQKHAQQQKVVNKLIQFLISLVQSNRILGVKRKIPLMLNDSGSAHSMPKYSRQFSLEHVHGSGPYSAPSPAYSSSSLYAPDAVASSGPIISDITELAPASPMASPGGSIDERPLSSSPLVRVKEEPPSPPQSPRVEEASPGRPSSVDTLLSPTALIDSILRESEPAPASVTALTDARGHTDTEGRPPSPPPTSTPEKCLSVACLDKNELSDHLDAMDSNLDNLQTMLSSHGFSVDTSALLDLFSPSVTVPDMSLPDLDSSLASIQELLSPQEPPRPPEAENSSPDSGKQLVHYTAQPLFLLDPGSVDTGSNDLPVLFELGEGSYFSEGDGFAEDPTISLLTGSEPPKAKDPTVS

As for TTTTAG, the binding signal is 1.14 fold enrichment (6-mer frequency, TF over GST control) with FEV; 1.09 fold enrichment (6-mer frequency, TF over GST control) with ETV5; 1.19 fold enrichment (6-mer frequency, TF over GST control) with HSF1; 1.13 fold enrichment (6-mer frequency, TF over GST control) in the assay with SPIC; 1.24 fold enrichment (6-mer frequency, TF over GST control) in the assay with ELF4; 1.1 fold enrichment (6-mer frequency, TF over GST control) with ELK4. Moreover, the binding signal was 1.13 fold enrichment (6-mer frequency, TF over GST control) with ETV2; 1.48 fold enrichment (6-mer frequency, TF over GST control) with CRX; 1.19 fold enrichment (6-mer frequency, TF over GST control) with ETV1.

Regarding TATCTG, the binding signal with FEV was 1.15 fold enrichment (6-mer frequency, TF over GST control); in the assay with ETV5, 1.15 fold enrichment (6-mer frequency, TF over GST control); in the assay with HSF1, 1.36 fold enrichment (6-mer frequency, TF over GST control); with SPIC, 1.17 fold enrichment (6-mer frequency, TF over GST control); with ELF4 it was 1.14 fold enrichment (6-mer frequency, TF over GST control); with ELK4 it was 1.25 fold enrichment (6-mer frequency, TF over GST control). In addition, the binding signal was 1.33 fold enrichment (6-mer frequency, TF over GST control) with ETV2; 1.46 fold enrichment (6-mer frequency, TF over GST control) with CRX; 1.2 fold enrichment (6-mer frequency, TF over GST control) with ETV1.

For CGATAA, the binding signal in the assay with FEV was 1.02 fold enrichment (6-mer frequency, TF over GST control); with ETV5, 1.04 fold enrichment (6-mer frequency, TF over GST control); in the assay with HSF1, 1.51 fold enrichment (6-mer frequency, TF over GST control); in the assay with SPIC, 1.12 fold enrichment (6-mer frequency, TF over GST control); with ELF4, 1.16 fold enrichment (6-mer frequency, TF over GST control); with ELK4, 1.1 fold enrichment (6-mer frequency, TF over GST control). The binding signal with ETV2 is 1.19 fold enrichment (6-mer frequency, TF over GST control); in the assay with CRX, 1.75 fold enrichment (6-mer frequency, TF over GST control); with ETV1, 1.09 fold enrichment (6-mer frequency, TF over GST control).

CTGGAC: the binding signal in the assay with FEV is 1.1 fold enrichment (6-mer frequency, TF over GST control); with ETV5 it was 1.18 fold enrichment (6-mer frequency, TF over GST control); with HSF1, 1.23 fold enrichment (6-mer frequency, TF over GST control); in the assay with SPIC, 1.1 fold enrichment (6-mer frequency, TF over GST control); with ELF4 it was 1.19 fold enrichment (6-mer frequency, TF over GST control); in the assay with ELK4, 1.11 fold enrichment (6-mer frequency, TF over GST control). Also, the binding signal was 1.2 fold enrichment (6-mer frequency, TF over GST control) with ETV2 and 1.09 fold enrichment (6-mer frequency, TF over GST control) with ETV1.

For the sequence TATTAG, the binding signal was 1.02 fold enrichment (6-mer frequency, TF over GST control) with FEV; 1.04 fold enrichment (6-mer frequency, TF over GST control) with ETV5; 1.42 fold enrichment (6-mer frequency, TF over GST control) with HSF1; 1.13 fold enrichment (6-mer frequency, TF over GST control) with SPIC; 1.05 fold enrichment (6-mer frequency, TF over GST control) in the assay with ELF4; 1.04 fold enrichment (6-mer frequency, TF over GST control) with ELK4. The binding signal was 1.23 fold enrichment (6-mer frequency, TF over GST control) with ETV2; 1.94 fold enrichment (6-mer frequency, TF over GST control) with CRX; 1.12 fold enrichment (6-mer frequency, TF over GST control) in the assay with ETV1.

TGCGCG: the binding signal with FEV is 1.07 fold enrichment (6-mer frequency, TF over GST control); in the assay with ETV5, 1.07 fold enrichment (6-mer frequency, TF over GST control); with HSF1, 1.15 fold enrichment (6-mer frequency, TF over GST control); in the assay with SPIC, 1.05 fold enrichment (6-mer frequency, TF over GST control); in the assay with ELF4 it was 1.05 fold enrichment (6-mer frequency, TF over GST control); with ELK4, 1.16 fold enrichment (6-mer frequency, TF over GST control). Also, the binding signal with ETV2 was 1.13 fold enrichment (6-mer frequency, TF over GST control); with ETV1, 1.19 fold enrichment (6-mer frequency, TF over GST control).

On to CGATAG, for which the binding signal with FEV was 1.15 fold enrichment (6-mer frequency, TF over GST control); in the assay with ETV5, 1.18 fold enrichment (6-mer frequency, TF over GST control); in the assay with HSF1, 1.14 fold enrichment (6-mer frequency, TF over GST control); with SPIC, 1.18 fold enrichment (6-mer frequency, TF over GST control); in the assay with ELF4, 1.12 fold enrichment (6-mer frequency, TF over GST control); in the assay with ELK4, 1.16 fold enrichment (6-mer frequency, TF over GST control). The binding signal was 1.16 fold enrichment (6-mer frequency, TF over GST control) with ETV2 and 1.16 fold enrichment (6-mer frequency, TF over GST control) in the assay with ETV1.
